# Values without a mark were called inactive.
# System: Schistosoma mansoni schistosomula (NMRI)
# Experiment: phenotypic severity score (0-4); higher = more antischistosomal effect, active = 2 or more
# Conditions: 72 h; 10 µM
# 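Throughout, for phenotypic severity score (0-4): visual microscopic scoring of shape, motility and density changes versus 0.5% DMSO solvent controls, one point per descriptor, degeneracy or death scored 4, mean of duplicate wells.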
row,SMILES,phenotypic severity score
1,Nc1ncc(-c2cn[nH]c2)cc1-c1nc2cc(Cl)cnc2[nH]1,0
2,Nc1ncnc2c1ncn2C[C@@H](O)[C@@H](O)C(=O)O,0
3,CN1CCC(c2cc(-c3ccncc3)c(-c3ccc(F)cc3)[nH]2)CC1,0
4,Cc1[nH]c2ccccc2c1C(c1cccs1)N1CCN(C)CC1 (stereo not drawn),4 (active)
5,Cc1cccc(Cn2ccc(NC(=O)c3ccc4c(c3)OCO4)n2)c1,0
6,COc1ccc(N(CCc2cccc(C)n2)C(C)=O)cc1,0
7,CC[C@H](CO)NCCN[C@H](CC)CO,0
8,O=C(NC1CCCCC1)N1CCN(Cc2ccc3c(c2)OCO3)CC1,0
9,Brc1c(-c2ccc3c(c2)OCO3)nc2ncccn12,0
10,CCCCS(=O)(=O)Nc1ccc2cnn(C)c2c1,0
11,Cc1cc(NC(=O)c2ccc(Oc3ccc(Cl)cc3O)o2)no1,0
12,CC(C)n1nc(-c2cc3c(Cl)cccc3[nH]2)c2c(N)ncnc21,4 (active)
13,CN1CCN(c2cc(-c3ccc(F)cc3)nc(-c3ccncc3)n2)CC1,0
14,COC(=O)c1c(NC(=O)c2c(F)c(F)c(F)c(F)c2F)sc2c1CCCCC2,4 (active)
15,Cc1nn(C(=O)Nc2cccc(C(F)(F)F)c2)c(C)c1Sc1ncccn1,0
16,c1ccc(Oc2ccc(-c3cc(N4CCNCC4)[nH]n3)cc2)cc1,2 (active)
17,Cn1c(=O)c2c(S(C)(=O)=O)snc2n(C)c1=O,4 (active)
18,c1ccc(-c2nc(NC3CCCCC3)cc(C3CC3)n2)nc1,0
19,COc1cncc(-c2cncc(N3CCN(c4ccncc4)CC3)n2)c1,0

# System: Schistosoma mansoni schistosomula (Liberian)
# Experiment: drug effect (1 - score/DMSO control score) (fraction); higher = more antischistosomal effect, active = 0.5 or more; extreme values may be limits of the assay
# Conditions: 24 h; 10 µM
# Method in brief: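 Drug effect was calculated by comparing the mean score of the test wells with the mean score of the DMSO wells, and any negative value was set to zero. Duplicate wells of 50 Liberian-strain S. mansoni schistosomula, mechanically transformed from cercariae and pre-incubated at least 12 h, received 10 µM compound in Medium 199 with 5% FCS at 37 °C, 5% CO2, with 0.1% DMSO in the comparison wells. Visual scoring at 10× took place at 24, 48 and 72 h on a quarter-point scale from 3 (normal) to 0 (dead), and a plate counted only if its DMSO wells averaged at least 2.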
row,SMILES,drug effect
1,Cc1cc(O)nc(-n2nc(C)cc2C)n1,0.15
2,N=C(N)c1ccc(OCCCCCOc2ccc(C(=N)N)cc2)cc1,< 0
3,O=C(Nc1ccc(N2CCNCC2)cc1)c1ccn2ncc(-c3cccc(Cl)c3)c2n1,0.73 (active)
4,Cc1ccc(S(=O)(=O)N2CCN(C(=O)c3cc(-c4ccccc4)[nH]n3)CC2)cc1,0.455
5,c1csc(-c2cnc3sc(NCC4CCOCC4)nn23)c1,0.182
6,Brc1cncc(-c2cc(NCCCn3ccnc3)nc(-c3ccccc3)n2)c1,0.273
7,O=C(NC1=NCCS1)c1sc2cc(F)ccc2c1Cl,0.0909
8,O=C(NCCc1c[nH]c2ccccc12)c1cc2ccccc2oc1=O,0.182
9,CCc1ccc(S(=O)(=O)Nc2cc(CN3CCN(CCC(C)C)CC3)ccc2C)cc1,0.25
10,Clc1ccc(CN2CCN(C3=NCCN3)CC2)cc1Cl,0.1
11,CC(c1cc(Cl)cc(Cl)c1)N(C)c1ncc2c(N)nc(N)nc2n1 (stereo not drawn),< 0
12,Nc1ncc(-c2ccc(C(F)(F)F)nc2)cc1-c1ccc(C(F)(F)F)nc1,0.182
13,FC(F)(F)c1nnc2ccc(Cl)nn12,0.2
14,O=C(c1ccc(NCCO)cc1)C1C[C@H]1c1ccc(Cl)cc1 (stereo partly drawn),0.135
15,NCC(=O)N1CCn2c(nc(-c3ccccc3)c2Nc2ccc3c(c2)OCO3)C1,0.297
16,C[C@H]1COc2c(N3CCN(C)CC3)c(F)cc3c(=O)c(C(=O)O)cn1c23,0.0455
17,COc1ccc(C2=NN(C3CCCCCC3)C(=O)C2(C)C)cc1OCc1ccccn1,0.273
18,COc1ccc(CCN2CCC(NCc3cccc(N(C)C)c3)CC2)cc1,< 0
19,COc1cccc2c(C)nc(N=C(N)N)nc12,0.182
20,Nc1ncc(-c2cn[nH]c2)cc1-c1nc2cc(Cl)cnc2[nH]1,< 0
21,Nc1ncnc2c1ncn2C[C@@H](O)[C@@H](O)C(=O)O,0.1
22,CN1CCC(c2cc(-c3ccncc3)c(-c3ccc(F)cc3)[nH]2)CC1,< 0
23,Cc1[nH]c2ccccc2c1C(c1cccs1)N1CCN(C)CC1 (stereo not drawn),1 (active)
24,Cc1cccc(Cn2ccc(NC(=O)c3ccc4c(c3)OCO4)n2)c1,0.0556
25,COc1ccc(N(CCc2cccc(C)n2)C(C)=O)cc1,0.15
26,CC[C@H](CO)NCCN[C@H](CC)CO,0.15
27,O=C(NC1CCCCC1)N1CCN(Cc2ccc3c(c2)OCO3)CC1,0.0455
28,Brc1c(-c2ccc3c(c2)OCO3)nc2ncccn12,0.182
29,CCCCS(=O)(=O)Nc1ccc2cnn(C)c2c1,0.0811
